Source: PubChem BioAssay
LmPK inh – LmPK (Leishmania mexicana) enzyme inhibition; Q27686; actives 0.37% (n = 290,000); purified LmPK, Kinase-Glo ATP luminescence, 1 h; Potency, µM (top dose mostly 57.5 µM), usual class: inhibitors
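Purified LmPK (0.1 nM) converted ADP (0.1 mM) to ATP with PEP (0.5 mM) in imidazole buffer pH 7.2 with KCl and MgCl2, 1 h at room temperature. ATP was read by Kinase-Glo luminescence; data normalized to uninhibited and no-enzyme controls.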
Shiga toxin inh – Shiga toxin inhibition. Vero cells, Shiga toxin protein synthesis inhibition reporter. AID 2315. actives 9.2% (n = 290,000). inhibition, % at 38.7 µM; in the data active = inhibition mostly above about 28%, no sharp cut-off; inactive = mostly below about 43%
TbPYK inhibitor – blocks Trypanosoma brucei pyruvate kinase | actives 0.12% (n = 410,000) | Q57TT1 | TbPYK enzyme, Kinase-Glo Plus ATP luminescence, 45 min | Potency, µM (doses to about 76.8 µM), most hits filed as inhibitors; note: nearly all actives have a fitted effect of over 50% in size
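ADP (130 uM final) triggers the TbPYK reaction after compound addition; incubation is 45 min at room temperature. Kinase-Glo Plus is then added and luminescence imaged. Normalized data are fitted to concentration-effect curves.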
Giardia FBPA inh – inhibitors of Giardia lamblia fructose-1,6-bisphosphate aldolase; actives 0.71% (n = 290,000); purified Giardia FBPA; A8B2U2; AID 2451; Potency, µM (highest dose often 59.6 µM), hits mostly inhibitors; note: nearly all actives have a fitted effect of over 55% in size
Target sequence (A8B2U2 whole entry, looked up): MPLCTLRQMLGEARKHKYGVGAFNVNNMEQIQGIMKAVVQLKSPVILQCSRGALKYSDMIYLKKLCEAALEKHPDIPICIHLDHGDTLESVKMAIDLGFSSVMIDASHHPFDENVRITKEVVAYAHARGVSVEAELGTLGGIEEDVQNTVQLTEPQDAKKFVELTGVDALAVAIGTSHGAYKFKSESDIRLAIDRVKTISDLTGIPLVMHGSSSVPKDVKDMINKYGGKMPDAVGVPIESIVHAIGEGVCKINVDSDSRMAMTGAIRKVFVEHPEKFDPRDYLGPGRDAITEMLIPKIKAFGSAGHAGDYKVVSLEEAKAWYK
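Giardia FBPA (40 nM reagent) was preincubated 10 min at RT with compound (up to 57.5 uM final), then substrate plus GAPDH/TPI/NAD/arsenate coupling system with diaphorase/resazurin was added; resorufin fluorescence (525/598 nm) was read after 20 min.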
RE007 growth inh – less growth of the S. pombe RE007 Vpr strain; S. pombe RE007 Vpr strain, BacTiter-Glo ATP luminescence, 24 h; Potency, µM (highest dose often 92.2 µM), hits mostly inhibitors; actives 0.21% (n = 360,000); AID 651644; active = well fitted falling curve with a large enough effect; inconclusive = small, poorly fitted or top-dose-only effect; inactive = no such curve, though single readings can be large or run the other way; note: nearly all actives have a fitted effect of over 50% in size
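Fission yeast strain RE007, carrying one chromosomally integrated HIV-1 vpr copy, was seeded at OD 0.01 in PMG+AL medium with 23 nL pinned compound. After 24 h at 30 °C and 99% humidity, viability was read by BacTiter-Glo luminescence.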
Cycloheximide cs – counter-screen hit for Shiga toxin inhibitors, cycloheximide; cell reporter, cycloheximide protein synthesis inhibition counterscreen; max response, %; actives 12% (n = 300,000); AID 2314; in the data active = max response mostly above about 13%, no sharp cut-off; inactive = mostly below about 14%; note: read at 38.3 µM for the half of the compounds with a filed dose
Large screens that a line does not name were inactive. This excerpt belongs to a sample that is enriched for hits. Unless noted, calls come from the whole dose curve; as a rule, active = well fitted curve in the direction sought with a large enough effect; inconclusive = small, poorly fitted or top-dose-only effect, or another doubt; inactive = no such curve, though single readings can be large; an effect the other way counts as inactive or inconclusive.

CC1(C)Cc2nc3sc4c(=O)n(Cc5ccccc5)cnc4c3cc2CS1	none
Cc1cccc(NC(=O)CCC2CCN(C(=O)c3ccc(C)s3)CC2)c1	Cycloheximide cs 22.4 (no result: Giardia FBPA inh)
O=C(NCC12CC3CC(CC(C3)C1)C2)c1cc2nc(-c3ccc(F)cc3)cc(C(F)(F)F)n2n1	none (no result: LmPK inh, Shiga toxin inh, Giardia FBPA inh, RE007 growth inh, Cycloheximide cs)
CCCCCn1c(-c2ccc(OC)c(OC)c2)nc2ccccc21	none (no result: LmPK inh, Shiga toxin inh, Giardia FBPA inh, RE007 growth inh, Cycloheximide cs)
Cc1ccc(NCc2nc3ccccc3n2C)cc1C	Cycloheximide cs 46 (no result: Shiga toxin inh)
O=S(=O)(N/N=C1/CCCc2ccccc21)c1ccc(Br)cc1	none
O=C(CSCc1ccc(Br)cc1)N1CCOCC1	Shiga toxin inh 64, Cycloheximide cs 31
O=C(c1cc2ccccn2n1)N1CCN(Cc2ccccc2)CC1	Cycloheximide cs 59
Cc1cc(C)n(CC(=O)Nc2ccc(F)c(F)c2)c(=O)c1C#N	none (no result: LmPK inh, Shiga toxin inh, Giardia FBPA inh, RE007 growth inh, Cycloheximide cs)
COC(=O)c1ccc(NC(=O)c2c(NCc3ccc(OC)c(OC)c3)sc3c2CCCC3)cc1	none (no result: LmPK inh, Shiga toxin inh, Giardia FBPA inh, RE007 growth inh, Cycloheximide cs)
O=C(c1cc(COc2ccc(-n3cncn3)cc2)on1)N1CCCC1	none (no result: LmPK inh, Shiga toxin inh, Giardia FBPA inh, Cycloheximide cs)
C/C(=N\N=c1/scc(C)n1Cc1ccco1)c1cccc([N+](=O)[O-])c1	Cycloheximide cs 18
Cc1cc2nc(-c3ccc(SCC(=O)Nc4ccc(S(=O)(=O)NC5CC5)cc4)nc3)[nH]c2cc1C	Shiga toxin inh 70, Cycloheximide cs 46
O=C(c1ccc(Cl)c(S(=O)(=O)NCc2ccco2)c1)N1CCN(c2ccccc2F)CC1	none
COc1ccc(C2CC(c3ccccc3)Oc3cc(C)cc(C)c32)cc1 (stereo not given)	none (no result: LmPK inh, TbPYK inhibitor, RE007 growth inh)
CCN(CC)S(=O)(=O)c1ccc2c(c1)N(CC(=O)NCc1ccc(F)cc1)C(=O)CO2	none (no result: LmPK inh, Shiga toxin inh, Giardia FBPA inh, RE007 growth inh, Cycloheximide cs)
O=C(Nc1nnc(Cc2c[nH]c3ccccc23)s1)c1ccc(Cl)cc1Cl	Shiga toxin inh 34.7, Cycloheximide cs 17.1
COc1ccc(-c2cc(C(=O)NN)[nH]n2)cc1	Shiga toxin inh active, Cycloheximide cs 22
Cc1cc(-c2nnc(CCC(=O)N(C)C(C)c3cccs3)o2)no1 (stereo not given)	Shiga toxin inh 77, Cycloheximide cs 48
CCc1ccc2nc(NC(=O)c3ccc(N4C(=O)CCC4=O)cc3)sc2c1	Shiga toxin inh 38, Cycloheximide cs 22
Clc1ccc(-n2nnc(-c3cccnc3Cl)n2)cn1	Shiga toxin inh 49.6, Cycloheximide cs 34.8
CC(C)CCOc1ncnc2c1sc1nc3c(cc12)CSC(C)(C)C3	Cycloheximide cs 15
BrC(=C\c1ccccc1)/C=N/Nc1ccc2nncn2n1	none
Cc1ccccc1NCc1cccn1-c1nnc(N2CCC(C)CC2)s1	none (no result: LmPK inh, Shiga toxin inh, Giardia FBPA inh, RE007 growth inh, Cycloheximide cs)
COc1ccc(NC(=S)NC2CCCCC2)c(OC)c1	none
N#C/C(=C/c1ccc(N2CCCC2)c([N+](=O)[O-])c1)c1nc2ccccc2[nH]1	Shiga toxin inh 65, Cycloheximide cs 42 (no result: TbPYK inhibitor)
CC(C)Oc1ccc(C2c3c(oc4ccccc4c3=O)C(=O)N2CCCN2CCOCC2)cc1 (stereo not given)	Shiga toxin inh 54, Cycloheximide cs 17
CCCC(=O)Nc1cc(=O)n(C)c(=O)n1C	none
CCN(CC)C(=O)CSc1nc(N)c2c3c(sc2n1)CC(C)CC3 (stereo not given)	Shiga toxin inh 56.9, Cycloheximide cs 21.4
Cc1ccc(C)n1-c1ccc(-c2ccnc(N)n2)cc1	Cycloheximide cs 24.3
C[C@H](NC(=O)c1ncn2c1C(=O)N[C@@H](C)C2)C(=O)OC(C)(C)C	none (no result: LmPK inh, Shiga toxin inh, Giardia FBPA inh, Cycloheximide cs)
Cc1cccc(-c2noc(C3CC(=O)N(c4ccc5c(c4)OCCO5)C3)n2)c1 (stereo not given)	none (no result: LmPK inh, Shiga toxin inh, Giardia FBPA inh, RE007 growth inh, Cycloheximide cs)
O=C(NC1CC1)c1sc2ccccc2c1Cl	Shiga toxin inh 58.5, RE007 growth inh inconclusive, Cycloheximide cs 31.6 (no result: Giardia FBPA inh)
Cc1ccc(Nc2ccc([N+](=O)[O-])cn2)cc1Cl	Shiga toxin inh 46, Cycloheximide cs 27
NNC(=O)c1ccc(O)cc1O	Shiga toxin inh 75.9, Cycloheximide cs 29.6
O=C(O)c1cc(-c2ccc3ccccc3c2)nc2ccc(F)cc12	Shiga toxin inh 30, Cycloheximide cs 22
Cc1cc(NC(=O)c2ccc3c(c2)OCCO3)ccc1NC(=O)c1cc2ccccc2o1	Shiga toxin inh 71.1, Cycloheximide cs 15.8
Oc1c(Cl)cccc1C=Nc1cc(C(F)(F)F)ccc1N1CCCC1	none
CC(C)(C)n1ncc2c(=O)n(CC(=O)NC3CCCCC3)cnc21	Shiga toxin inh 85, Cycloheximide cs 35
